Laboratory results from ChEMBL document CHEMBL1961873, “Compounds: GSK PKIS; Assays: Nanosyn kinase panel” (2012).

Columns and labels:
[1] = target: T1, Serine/threonine-protein kinase Nek9 (Homo sapiens) (UniProt Q8TD19); conditions: at 1 µM;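 further: each value is a mean percent inhibition of NEK9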
T1 sequence (whole entry): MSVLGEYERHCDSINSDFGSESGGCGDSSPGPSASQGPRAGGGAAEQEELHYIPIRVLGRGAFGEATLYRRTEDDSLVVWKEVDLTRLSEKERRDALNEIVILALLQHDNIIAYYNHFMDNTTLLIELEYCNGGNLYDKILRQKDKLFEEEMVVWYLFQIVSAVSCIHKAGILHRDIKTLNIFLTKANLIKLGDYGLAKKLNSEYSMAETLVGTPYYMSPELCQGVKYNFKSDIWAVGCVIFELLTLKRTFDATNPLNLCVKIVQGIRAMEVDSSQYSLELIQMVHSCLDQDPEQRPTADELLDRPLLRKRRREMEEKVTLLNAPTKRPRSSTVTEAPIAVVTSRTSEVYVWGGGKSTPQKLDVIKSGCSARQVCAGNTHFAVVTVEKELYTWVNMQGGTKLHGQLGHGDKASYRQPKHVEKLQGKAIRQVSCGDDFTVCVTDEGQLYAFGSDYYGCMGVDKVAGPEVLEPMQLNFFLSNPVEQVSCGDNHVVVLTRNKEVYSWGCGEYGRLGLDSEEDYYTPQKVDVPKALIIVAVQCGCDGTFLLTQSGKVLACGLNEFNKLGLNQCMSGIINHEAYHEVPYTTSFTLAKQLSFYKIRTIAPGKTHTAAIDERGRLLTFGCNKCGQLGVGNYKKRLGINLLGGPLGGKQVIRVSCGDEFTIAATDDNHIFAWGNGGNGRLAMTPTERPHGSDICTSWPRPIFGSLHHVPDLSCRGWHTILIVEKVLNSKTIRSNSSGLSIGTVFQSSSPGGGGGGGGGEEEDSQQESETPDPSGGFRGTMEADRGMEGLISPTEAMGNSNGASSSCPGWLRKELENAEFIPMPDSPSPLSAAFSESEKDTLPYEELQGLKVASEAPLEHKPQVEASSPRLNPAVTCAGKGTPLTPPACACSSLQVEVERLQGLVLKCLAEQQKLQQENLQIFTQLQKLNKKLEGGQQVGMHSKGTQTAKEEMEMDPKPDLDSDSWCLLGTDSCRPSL

[2] = target: Serine/threonine-protein kinase PLK1 (Homo sapiens) (UniProt P53350); conditions: at 0.1 µM
[3] = target: Serine/threonine-protein kinase PLK1 (Homo sapiens) (UniProt P53350); conditions: at 1 µM
[4] = target: T2, Dual specificity protein kinase TTK (Homo sapiens) (UniProt P33981); conditions: at 0.1 µM
T2 sequence (whole entry): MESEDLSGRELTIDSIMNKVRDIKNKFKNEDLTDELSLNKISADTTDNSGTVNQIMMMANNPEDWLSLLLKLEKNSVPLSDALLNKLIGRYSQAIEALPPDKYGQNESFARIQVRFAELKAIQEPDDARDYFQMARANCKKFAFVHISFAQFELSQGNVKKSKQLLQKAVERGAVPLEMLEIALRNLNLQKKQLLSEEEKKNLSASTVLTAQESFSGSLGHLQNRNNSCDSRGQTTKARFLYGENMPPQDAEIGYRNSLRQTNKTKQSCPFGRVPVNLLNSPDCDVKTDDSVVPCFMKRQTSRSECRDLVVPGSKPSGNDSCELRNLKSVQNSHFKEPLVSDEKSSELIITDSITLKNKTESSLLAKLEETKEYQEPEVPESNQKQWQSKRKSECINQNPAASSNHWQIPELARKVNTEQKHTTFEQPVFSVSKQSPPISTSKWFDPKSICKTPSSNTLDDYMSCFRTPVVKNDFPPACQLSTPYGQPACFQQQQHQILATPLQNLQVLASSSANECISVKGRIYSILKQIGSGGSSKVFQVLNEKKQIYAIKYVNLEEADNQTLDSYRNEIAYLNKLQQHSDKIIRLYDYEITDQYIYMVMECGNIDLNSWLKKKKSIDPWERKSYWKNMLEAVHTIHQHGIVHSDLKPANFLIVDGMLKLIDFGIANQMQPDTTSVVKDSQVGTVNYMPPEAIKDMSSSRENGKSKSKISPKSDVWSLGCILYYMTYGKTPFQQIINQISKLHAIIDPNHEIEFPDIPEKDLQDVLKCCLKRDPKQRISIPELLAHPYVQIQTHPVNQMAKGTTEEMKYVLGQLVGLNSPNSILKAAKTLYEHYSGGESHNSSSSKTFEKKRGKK

[5] = test system: T3, Receptor-type tyrosine-protein kinase FLT3 (Homo sapiens), P36888 [D835Y]; conditions: at 1 µM
T3 sequence (whole entry): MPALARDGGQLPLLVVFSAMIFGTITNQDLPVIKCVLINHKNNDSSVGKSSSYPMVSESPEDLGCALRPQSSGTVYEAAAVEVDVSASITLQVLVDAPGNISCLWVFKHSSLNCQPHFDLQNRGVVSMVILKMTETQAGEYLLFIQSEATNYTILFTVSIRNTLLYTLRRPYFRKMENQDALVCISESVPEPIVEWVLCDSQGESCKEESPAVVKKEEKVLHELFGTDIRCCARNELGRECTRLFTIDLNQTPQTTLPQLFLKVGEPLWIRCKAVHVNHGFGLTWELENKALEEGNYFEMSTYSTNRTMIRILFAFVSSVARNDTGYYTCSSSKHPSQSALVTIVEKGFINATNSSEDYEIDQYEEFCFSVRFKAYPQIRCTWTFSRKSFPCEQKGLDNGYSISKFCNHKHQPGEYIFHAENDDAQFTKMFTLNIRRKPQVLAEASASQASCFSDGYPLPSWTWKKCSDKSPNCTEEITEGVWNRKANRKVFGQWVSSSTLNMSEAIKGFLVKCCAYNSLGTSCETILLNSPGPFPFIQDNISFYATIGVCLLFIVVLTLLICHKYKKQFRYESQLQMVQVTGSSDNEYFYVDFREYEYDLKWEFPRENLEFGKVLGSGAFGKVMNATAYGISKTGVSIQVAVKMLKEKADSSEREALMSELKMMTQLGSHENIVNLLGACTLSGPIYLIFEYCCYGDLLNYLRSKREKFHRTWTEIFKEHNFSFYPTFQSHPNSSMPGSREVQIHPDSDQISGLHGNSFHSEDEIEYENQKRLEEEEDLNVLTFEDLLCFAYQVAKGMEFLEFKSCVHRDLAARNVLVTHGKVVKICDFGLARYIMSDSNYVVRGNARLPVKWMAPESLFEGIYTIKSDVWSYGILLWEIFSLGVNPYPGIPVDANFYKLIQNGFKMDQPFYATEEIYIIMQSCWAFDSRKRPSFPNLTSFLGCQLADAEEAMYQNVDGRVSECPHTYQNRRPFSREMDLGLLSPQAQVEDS

[6] = target: Vascular endothelial growth factor receptor 3 (Homo sapiens) (UniProt P35916); conditions: at 0.1 µM
[7] = target: Vascular endothelial growth factor receptor 3 (Homo sapiens) (UniProt P35916); conditions: at 1 µM
[8] = target: Macrophage colony-stimulating factor 1 receptor (Homo sapiens) (UniProt P07333); conditions: at 0.1 µM
[9] = target: Macrophage colony-stimulating factor 1 receptor (Homo sapiens) (UniProt P07333); conditions: at 1 µM
[10] = target: Tyrosine-protein kinase Fyn (Homo sapiens) (UniProt P06241); conditions: at 0.1 µM
[11] = target: Tyrosine-protein kinase Fyn (Homo sapiens) (UniProt P06241); conditions: at 1 µM
[12] = target: Tyrosine-protein kinase HCK (Homo sapiens) (UniProt P08631); conditions: at 0.1 µM
[13] = target: Tyrosine-protein kinase HCK (Homo sapiens) (UniProt P08631); conditions: at 1 µM
[14] = target: Insulin-like growth factor 1 receptor (Homo sapiens) (UniProt P08069); conditions: at 0.1 µM
[15] = target: Insulin-like growth factor 1 receptor (Homo sapiens) (UniProt P08069); conditions: at 1 µM
[16] = target: Insulin receptor (Homo sapiens) (UniProt P06213); conditions: at 0.1 µM
[17] = target: Insulin receptor (Homo sapiens) (UniProt P06213); conditions: at 1 µM
[18] = target: Insulin receptor-related protein (Homo sapiens) (UniProt P14616); conditions: at 0.1 µM
[19] = target: Insulin receptor-related protein (Homo sapiens) (UniProt P14616); conditions: at 1 µM
[20] = target: T4, Tyrosine-protein kinase ITK/TSK (Homo sapiens) (UniProt Q08881); conditions: at 0.1 µM;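 further: mean percent inhibition of ITK from the GSK PKIS screen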
T4 sequence (whole entry): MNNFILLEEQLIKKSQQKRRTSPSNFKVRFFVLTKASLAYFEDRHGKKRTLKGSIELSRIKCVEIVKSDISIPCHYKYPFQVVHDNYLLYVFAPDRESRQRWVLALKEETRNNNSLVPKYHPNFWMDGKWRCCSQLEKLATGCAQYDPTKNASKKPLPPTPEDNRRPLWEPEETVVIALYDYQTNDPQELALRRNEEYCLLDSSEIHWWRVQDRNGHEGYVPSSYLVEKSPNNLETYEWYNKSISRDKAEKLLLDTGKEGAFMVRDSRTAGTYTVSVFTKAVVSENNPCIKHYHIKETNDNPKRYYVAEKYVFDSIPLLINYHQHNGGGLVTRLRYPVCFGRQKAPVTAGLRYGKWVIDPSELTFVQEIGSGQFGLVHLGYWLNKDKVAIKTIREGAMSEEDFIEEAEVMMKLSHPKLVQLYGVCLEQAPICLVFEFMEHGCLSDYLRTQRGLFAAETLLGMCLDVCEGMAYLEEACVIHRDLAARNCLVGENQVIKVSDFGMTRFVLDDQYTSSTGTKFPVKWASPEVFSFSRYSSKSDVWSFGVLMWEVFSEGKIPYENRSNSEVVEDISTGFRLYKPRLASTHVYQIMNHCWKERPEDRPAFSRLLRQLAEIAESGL

Insulin receptor (Homo sapiens), sequence (P06213 28-758 limits assumed): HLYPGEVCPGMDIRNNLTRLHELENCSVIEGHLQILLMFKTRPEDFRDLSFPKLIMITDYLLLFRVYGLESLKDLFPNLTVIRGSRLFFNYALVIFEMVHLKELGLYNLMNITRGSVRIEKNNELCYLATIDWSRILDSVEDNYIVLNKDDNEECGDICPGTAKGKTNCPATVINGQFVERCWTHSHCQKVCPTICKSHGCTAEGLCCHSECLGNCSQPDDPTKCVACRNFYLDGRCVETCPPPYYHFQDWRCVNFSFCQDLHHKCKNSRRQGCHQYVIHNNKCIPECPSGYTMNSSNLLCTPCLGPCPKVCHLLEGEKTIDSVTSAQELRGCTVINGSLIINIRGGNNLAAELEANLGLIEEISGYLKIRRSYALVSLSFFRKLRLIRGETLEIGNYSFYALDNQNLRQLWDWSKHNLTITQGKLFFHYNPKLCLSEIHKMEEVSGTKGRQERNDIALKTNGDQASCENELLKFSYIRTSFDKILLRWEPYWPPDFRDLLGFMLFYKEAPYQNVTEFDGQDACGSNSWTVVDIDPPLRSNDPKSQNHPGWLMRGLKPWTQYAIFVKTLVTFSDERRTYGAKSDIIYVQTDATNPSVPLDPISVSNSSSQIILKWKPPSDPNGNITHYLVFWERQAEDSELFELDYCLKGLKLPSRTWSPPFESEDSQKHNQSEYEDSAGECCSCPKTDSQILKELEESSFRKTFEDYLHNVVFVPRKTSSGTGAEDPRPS
Insulin receptor (Homo sapiens), sequence (P06213 763-1382 limits assumed): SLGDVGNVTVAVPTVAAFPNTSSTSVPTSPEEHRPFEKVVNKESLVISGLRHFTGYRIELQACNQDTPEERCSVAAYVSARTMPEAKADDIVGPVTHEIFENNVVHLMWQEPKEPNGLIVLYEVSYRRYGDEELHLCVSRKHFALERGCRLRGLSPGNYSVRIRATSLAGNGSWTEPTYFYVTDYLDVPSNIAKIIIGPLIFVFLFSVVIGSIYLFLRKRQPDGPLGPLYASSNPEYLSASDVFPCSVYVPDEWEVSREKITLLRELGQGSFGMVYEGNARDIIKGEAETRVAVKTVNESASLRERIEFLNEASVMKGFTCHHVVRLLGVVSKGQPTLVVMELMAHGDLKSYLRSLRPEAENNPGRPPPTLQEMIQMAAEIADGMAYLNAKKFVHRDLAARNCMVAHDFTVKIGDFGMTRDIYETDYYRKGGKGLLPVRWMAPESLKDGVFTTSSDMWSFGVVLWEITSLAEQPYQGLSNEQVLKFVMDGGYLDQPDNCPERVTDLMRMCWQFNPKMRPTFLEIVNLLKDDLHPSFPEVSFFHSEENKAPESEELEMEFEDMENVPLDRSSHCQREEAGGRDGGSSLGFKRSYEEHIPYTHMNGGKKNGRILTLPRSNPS
Tyrosine-protein kinase Fyn (Homo sapiens), sequence (P06241 2-537 limits assumed): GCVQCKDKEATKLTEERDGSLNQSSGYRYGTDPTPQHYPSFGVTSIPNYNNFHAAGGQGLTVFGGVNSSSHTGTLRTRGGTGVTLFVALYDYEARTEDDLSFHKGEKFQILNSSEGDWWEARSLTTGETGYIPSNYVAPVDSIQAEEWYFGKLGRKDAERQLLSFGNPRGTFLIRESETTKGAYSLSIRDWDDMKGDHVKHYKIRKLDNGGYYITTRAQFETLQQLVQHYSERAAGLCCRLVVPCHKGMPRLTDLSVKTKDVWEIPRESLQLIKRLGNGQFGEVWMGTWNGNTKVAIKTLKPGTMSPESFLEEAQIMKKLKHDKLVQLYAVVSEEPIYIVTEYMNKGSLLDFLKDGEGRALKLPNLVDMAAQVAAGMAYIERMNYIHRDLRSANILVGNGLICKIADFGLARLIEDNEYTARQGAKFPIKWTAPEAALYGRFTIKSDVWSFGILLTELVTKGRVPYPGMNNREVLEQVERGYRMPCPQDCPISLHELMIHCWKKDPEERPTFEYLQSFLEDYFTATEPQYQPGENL
Macrophage colony-stimulating factor 1 receptor (Homo sapiens), sequence (P07333 whole entry): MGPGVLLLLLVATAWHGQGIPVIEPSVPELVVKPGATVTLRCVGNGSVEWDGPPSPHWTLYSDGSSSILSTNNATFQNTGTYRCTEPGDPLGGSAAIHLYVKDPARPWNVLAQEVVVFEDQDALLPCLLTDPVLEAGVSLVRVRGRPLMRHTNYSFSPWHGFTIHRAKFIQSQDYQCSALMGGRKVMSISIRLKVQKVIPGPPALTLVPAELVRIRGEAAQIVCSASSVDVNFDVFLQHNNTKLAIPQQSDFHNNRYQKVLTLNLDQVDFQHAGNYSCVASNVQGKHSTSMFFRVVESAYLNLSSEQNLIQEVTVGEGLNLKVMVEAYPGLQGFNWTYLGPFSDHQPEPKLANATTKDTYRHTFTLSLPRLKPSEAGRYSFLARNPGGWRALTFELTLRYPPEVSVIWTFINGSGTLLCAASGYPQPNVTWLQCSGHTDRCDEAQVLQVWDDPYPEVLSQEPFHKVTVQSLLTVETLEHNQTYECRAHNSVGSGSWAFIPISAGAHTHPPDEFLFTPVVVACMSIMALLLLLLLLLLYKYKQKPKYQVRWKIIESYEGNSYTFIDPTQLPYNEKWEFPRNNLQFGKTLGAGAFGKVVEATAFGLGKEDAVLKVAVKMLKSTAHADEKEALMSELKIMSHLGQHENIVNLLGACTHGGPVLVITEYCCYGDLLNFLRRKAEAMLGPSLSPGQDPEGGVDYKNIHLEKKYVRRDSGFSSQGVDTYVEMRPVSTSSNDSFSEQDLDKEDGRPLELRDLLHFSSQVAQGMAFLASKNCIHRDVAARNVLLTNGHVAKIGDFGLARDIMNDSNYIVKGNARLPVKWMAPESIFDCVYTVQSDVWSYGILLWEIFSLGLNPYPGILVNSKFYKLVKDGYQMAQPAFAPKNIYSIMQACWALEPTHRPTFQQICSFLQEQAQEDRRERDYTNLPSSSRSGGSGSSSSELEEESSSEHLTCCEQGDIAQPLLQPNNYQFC
Tyrosine-protein kinase HCK (Homo sapiens), sequence (P08631 2-526 limits assumed): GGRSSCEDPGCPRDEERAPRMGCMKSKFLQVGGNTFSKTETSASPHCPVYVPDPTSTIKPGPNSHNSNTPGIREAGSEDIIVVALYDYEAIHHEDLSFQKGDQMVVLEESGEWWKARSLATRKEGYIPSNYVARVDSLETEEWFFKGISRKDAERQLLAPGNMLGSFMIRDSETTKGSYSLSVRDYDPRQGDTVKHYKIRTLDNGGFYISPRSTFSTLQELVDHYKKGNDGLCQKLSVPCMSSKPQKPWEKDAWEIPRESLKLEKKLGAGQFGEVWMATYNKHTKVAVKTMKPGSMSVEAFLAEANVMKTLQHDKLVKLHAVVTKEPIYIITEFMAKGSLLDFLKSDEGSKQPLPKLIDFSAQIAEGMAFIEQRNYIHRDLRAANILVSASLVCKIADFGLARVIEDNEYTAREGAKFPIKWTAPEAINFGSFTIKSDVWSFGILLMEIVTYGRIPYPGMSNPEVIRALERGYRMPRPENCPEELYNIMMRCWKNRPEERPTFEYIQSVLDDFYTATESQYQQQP
Insulin receptor-related protein (Homo sapiens), sequence (P14616 27-742 limits assumed): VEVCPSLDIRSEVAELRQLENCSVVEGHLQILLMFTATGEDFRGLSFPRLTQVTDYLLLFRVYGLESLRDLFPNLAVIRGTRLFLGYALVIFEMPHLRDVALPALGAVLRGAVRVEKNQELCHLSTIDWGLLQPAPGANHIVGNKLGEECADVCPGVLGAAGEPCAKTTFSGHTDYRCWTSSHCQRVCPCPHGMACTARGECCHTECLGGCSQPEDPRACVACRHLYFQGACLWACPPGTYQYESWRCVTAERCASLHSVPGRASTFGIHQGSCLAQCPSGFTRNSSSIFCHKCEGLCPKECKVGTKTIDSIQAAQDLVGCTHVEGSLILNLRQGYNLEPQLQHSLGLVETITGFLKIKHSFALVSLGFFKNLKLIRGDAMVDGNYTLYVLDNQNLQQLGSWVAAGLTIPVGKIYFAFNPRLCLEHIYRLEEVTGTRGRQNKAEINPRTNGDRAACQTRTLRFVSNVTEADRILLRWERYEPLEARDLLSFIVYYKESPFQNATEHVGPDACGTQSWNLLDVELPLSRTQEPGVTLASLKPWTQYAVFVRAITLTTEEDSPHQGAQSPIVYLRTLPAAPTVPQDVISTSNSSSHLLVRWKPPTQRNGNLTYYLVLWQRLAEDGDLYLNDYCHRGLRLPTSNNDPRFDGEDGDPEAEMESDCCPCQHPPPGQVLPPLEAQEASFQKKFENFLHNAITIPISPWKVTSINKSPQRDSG
Insulin receptor-related protein (Homo sapiens), sequence (P14616 747-1297 limits assumed): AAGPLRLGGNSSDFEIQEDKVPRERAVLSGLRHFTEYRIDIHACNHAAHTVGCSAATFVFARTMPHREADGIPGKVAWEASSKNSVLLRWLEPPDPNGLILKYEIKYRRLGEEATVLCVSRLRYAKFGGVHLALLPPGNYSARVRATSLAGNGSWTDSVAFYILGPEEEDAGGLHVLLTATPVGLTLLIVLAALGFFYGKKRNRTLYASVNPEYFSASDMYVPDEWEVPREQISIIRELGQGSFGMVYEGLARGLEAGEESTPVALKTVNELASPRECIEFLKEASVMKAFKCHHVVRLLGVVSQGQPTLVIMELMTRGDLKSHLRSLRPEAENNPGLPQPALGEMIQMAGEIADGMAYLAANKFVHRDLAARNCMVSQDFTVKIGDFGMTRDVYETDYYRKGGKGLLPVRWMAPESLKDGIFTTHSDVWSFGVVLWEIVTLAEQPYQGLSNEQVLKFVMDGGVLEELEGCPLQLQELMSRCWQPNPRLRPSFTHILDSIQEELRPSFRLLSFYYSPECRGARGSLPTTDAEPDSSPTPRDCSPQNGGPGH

Compound	inhibition [1] [%]	inhibition [2] [%]	inhibition [3] [%]	inhibition [4] [%]	inhibition [5] [%]	inhibition [6] [%]	inhibition [7] [%]	inhibition [8] [%]	inhibition [9] [%]	inhibition [10] [%]	inhibition [11] [%]	inhibition [12] [%]	inhibition [13] [%]	inhibition [14] [%]	inhibition [15] [%]	inhibition [16] [%]	inhibition [17] [%]	inhibition [18] [%]	inhibition [19] [%]	inhibition [20] [%]
C/C(Nc1ccc(S(N)(=O)=O)cc1)=C1/C(=O)Nc2ccccc21	1.67	-0.74	-0.72	8.06	46.8	7.83	32.9	12.1	50.6	1.2	2.57	-0.82	6.24	0.12	9.94	2.85	12.7	-2.56	-0.64	-0.1
COc1ccc2ncn(-c3cc(O[C@H](C)c4ccccc4Cl)c(C(N)=O)s3)c2c1	83.7			6.36	2.74	-5.28	4.48	3.05	14.4	-4.31	-3.05	5.34	5.31		-6.53	0.89	3.79	2.92	3.51	-4.15
Fc1ccc(-c2c(-c3ccncc3)nc3n2CCS3)cc1	4.81	2.99	2.94	5.74	-4.22	-5.59		1.54	1.37	-3.03	0.5	2.36	4.87	-4.27	-5.03	5.99	6.13	0.59	0.48	-2.9
CS(=O)(=O)CCNCc1cc(-c2cc3c(Nc4ccc(OCc5cccc(F)c5)c(Cl)c4)ncnc3s2)cs1	8.5	6.1	8.12	9.23	5.05	1.58	-1.31	7.21	7.82	0.55	2.71	6.52	7.87	5.7	4.5	11.5	4.74	1.69	2.82	1.89
COc1cc(C)c(N(C)C(=O)CN(C)C)cc1Nc1nc(Nc2cccc(F)c2C(N)=O)c2cc[nH]c2n1	3.64	2.25	2.83	4.16	2.97			-0.28	4.04	-3.95	-2.41	2.52	4.78	31.2	81.6	52.5	107	5.09	17.1	-2.44
COc1cc(Nc2ncc3c(C)nc(-c4cccc(C(F)(F)F)c4)n3n2)cc(OC)c1OC	86.1			8.36	35.8	-1.5	2.6	32.9	79.8	6.79	39.7	6.2	22.6	2.62	5.74	5.92	8.95	1.64	3.39	2.02
C#Cc1cccc(Nc2ncnc3ccc(OCCCCNCCS(C)(=O)=O)cc23)c1	10.2	2.94	2.68	9.49	1.41	-5.89		4.11	2.93	-1.92	2.18	11.1	20.5	-0.58	-2.48	8.82	4.34	2.65	2.49	-1.95
C[C@@H](Oc1cc(-n2cnc3ccc(OC4CCN(C)CC4)cc32)sc1C(N)=O)c1ccccc1Cl	97.2			6.06	12.2	-3.01	13.8	3.34	16.3	-3.18	-4.42	6.15	13	-9.14	0.05	10.4	-1.99	2.49	3.03	-2.4
CN1CCN(CCCNc2nc3ccc(Oc4ccc(NC(=O)Nc5cc(C(F)(F)F)ccc5F)cc4)cc3[nH]2)CC1	-1.83	1.78	0.98	1.87	1.66		-0.49	3.57	17.3	-4.47	-1.88	4.66	9.14	-9.82	-7.78	-3.22		1.22	0.55	-2.06
C[C@@H](Oc1cc(-n2cnc3ccc(OCC4CCN(C)CC4)cc32)sc1C(N)=O)c1ccccc1Cl	89.7			93.6	11.7	5.35	23.9	4.53	17.9	4.31	15.3	8.11	29.6	6.33	7.27	6.64	8.87	2.3	3.31	2.76
Clc1ccc(CNc2nccc(-c3cnn4ncccc34)n2)cc1	-2.99	2.4	2.85	0.13	2.01	-1.51	1.12	1.45	10.5	-1.29	0.07	5.97	5.79	2.48		0.04	1.97	2.17	2.19	0
Nc1nccc(-c2c(-c3ccc(F)cc3)ncn2C2CCC(O)CC2)n1 (stereo unspecified)	-1.68	-2.32	-1.2	-4.27	0.98	1.39	-0.22	2.19	14.7	1.57	6.58	1.96	12.7	-1.46	-1.17	0.89	-0.36	-0.97	-2.71	-0.36
c1ccc(-c2n[nH]cc2-c2ccnc(-c3ccc(OCCN4CCOCC4)cc3)c2)nc1		-1.38	-1.28	-2.01	1.73	-0.95	8.44	2.4	8.98	-0.84	4.24	1.69	4.55	-2.45	-2.14	-2.85	-1.85	-0.78	-0.34	5.52
COc1cc2ncn(-c3cc(OCc4cccs4)c(C(N)=O)s3)c2cc1OC	28.4			4.76	1.62	-6.1	34.7	1.28	11.7	-2.3	10.6	4.48	23.4	-8.52	-6.38	-0.44	2.03	0.43	1.63	-1
